Our source for the inhibition values is PubChem BioAssay AID1259343 (VanderVen Lab, College of Veterinary Medicine, Cornell …, 2017).

The campaign covered roughly 6,200 compounds. About 2,900 (47%) were called active. Rule as the data show it: active = inhibition above about 50%; inactive = the rest. The set was probably picked from earlier hits. Some of the results follow.

The test in a line: Mycobacterium tuberculosis growth inhibition, primary screen (AID 1259343). The conditions noted are these: inhibition: at 10 µM, stronger effect = higher value; outcome: 10 uM.
As to `COc1ccc(/C=C/CN2CCN(c3cc(-n4cccn4)ncn3)CC2)cc1`, the inhibition was 89.8% (active). The value for `CC1(C)OCC(CN2C(=O)c3ccccc3NC2c2c[nH]c3cnc(OCc4ccccc4)cc23)O1` (centres undefined) was 32.8% (inactive); that for `N=C1C2=C3Sc4ccccc4N3CCCC2=NN1c1ccc(Cl)cc1` was 13.7% (inactive). Then `Fc1ccc(-c2cnn3c(NCc4cccc(Cl)c4)ccnc23)cc1Cl`, with 57.7% (active); and `COc1ccc(OC)c(-c2nc3ccc(Br)cn3c2NC2CCCCC2)c1`, with 10.8% (inactive). Then `COCc1cccc(C(=O)Nc2ccc(C(C)(C)C)cc2)c1`, with 60.8% (active). For the molecule `CCOC(=O)CN1C(=O)CSC1=CC#N`, the inhibition is 26.1% (inactive). Then `Cc1ccc(SCC(=O)NC23CC4CC(CC(C4)C2)C3)cc1C`, with -43.9% (inactive). In the case of `O=C(NCCCc1ccccc1)c1cc(=O)c(OCc2ccccc2)co1`, the inhibition was 99.7% (active). The value for `Cc1cc(NC(=O)CSc2nc3ccccc3c(=O)n2C2CCCC(C)C2C)on1` (centres undefined) was 9.06% (inactive); that for `CN(Cc1ccco1)C(=O)c1cnc(-c2ccc3c(c2)OCO3)nc1Nc1ccccc1` was 47.5% (inactive). Regarding `OCC1(CCc2ccccc2)CCCN(c2ncnc3sccc23)C1` (centres undefined), the inhibition was 22.8% (inactive). Then `Fc1ccccc1NC(=S)NCC1COc2ccccc2O1` (centres undefined), with 11.1% (inactive).

With `c1ccc(-c2cc(NC3CCCC3)nc3ccccc23)cc1`, the inhibition is 67.7% (active).

As for `Cc1nnc(N2C(=N)S/C(=C\c3c(-c4ccccc4)n(C)c4ccccc34)C2=O)s1`, the inhibition was 23.3% (inactive). The value for `CCc1cc(=O)[nH]c(-n2nc(C)cc2NC(=O)C23CC4CC(CC(C4)C2)C3)n1` was 93.6% (active); that for `CCCc1ccc(S(=O)(=O)Nc2ccc(F)cc2C(=O)O)cc1` was -3.59% (inactive); that for `OC(c1ccc(Cl)c(Cl)c1)c1ncc(-c2cccc(F)c2)[nH]1` (centres undefined) was 23.7% (inactive). Then `N#CCc1cccc(C(=O)Nc2cc(F)cc(N3CCCC3)c2)c1`, with 84.4% (active). Then `COc1ccc(OCc2nc(C(=O)N3CCC3c3ccc(F)cc3)co2)cc1` (centres undefined), with 28.5% (inactive); and `COC(C)c1ccc(-c2ccc(NC(=O)CN)c(F)c2)cc1` (centres undefined), with 70.7% (active). As for `Cc1nc(-n2nc(C3CC3)cc2NC(=O)c2ccccc2Cl)[nH]c(=O)c1C`, the inhibition was 80.4% (active). In the case of `COc1ccc(Cl)cc1C(=O)Nc1cc(C2CC2)nn1-c1nc(C)cc(=O)[nH]1`, the inhibition is 99.9% (active). Consider `Cc1nn(-c2ccccc2)c2[nH]cc(C(=O)NCc3ccccc3Cl)c(=O)c12`, for which the inhibition was 31.5% (inactive). The value for `c1nc(NC2CCCCCC2)c2c3c(sc2n1)CCC3` was 68% (active).

Regarding `CS(=O)(=O)Nc1ccc([N+](=O)[O-])cc1Oc1ccccc1`, the inhibition was 24.9% (inactive). Then `CC(=O)NC1CCN(Cc2nc(-c3cccc(Oc4ccccc4)c3)oc2C)C1` (centres undefined), with 24.9% (inactive). Then `O=S(=O)(Nc1cc2c(cc1Cl)OCO2)c1ccc(Cl)s1`, with 101% (active); and `COc1ccc(Cl)cc1NCC(=O)N1CCc2sccc2C1`, with 83.7% (active). Then `Cc1ccc2c(c1)C1CN(C)CCC1N2C(=O)NCC1CCCC1` (centres undefined), with 45.5% (inactive); and `Cc1cccc(N2CCC(=NC(N)=S)N2)c1`, with 33.7% (inactive); and `O=C(Nc1ccc2c(c1)CN(Cc1ccc(-n3cccn3)cc1)CC2)c1ccccn1`, with “inactive”.

Turning to `CCCCc1ccc(N2C3=[N+](CCCS3)CC2(O)c2ccc(C)cc2)cc1` (centres undefined), the inhibition was 79.3% (active). The value for `CN(C)c1ccc(CN(C)S(=O)(=O)Cc2ccccc2)cc1` was 30.6% (inactive); that for `Cc1noc(-c2ccnc(NCc3ccc(C#N)cc3)c2)n1` was 22.9% (inactive); that for `CCc1c(C)nc2c(O)cccn2c1=O` was 92.4% (active). Then `CCn1c(=S)[nH]c2sc3c(c2c1=O)CCC(C)C3` (centres undefined), with 21.2% (inactive). In the case of `C=CCN=c1scc(-c2ccco2)n1N=Cc1cc(OC)ccc1O`, the inhibition was 16% (inactive).

Take `O=C(NCCc1c[nH]c2ccccc12)c1cn(Cc2ccccc2Cl)nn1`: the inhibition is 21.3% (inactive). Then `CCc1cc2c(N3CCCCC3)ncnc2s1`, with 46.7% (inactive); and `O=C(OCC1CC2CCC1C2)C(c1ccccc1)n1cccn1` (centres undefined), with 92.2% (active). The value for `CCOc1ccc(-n2ccnc(NCc3cccs3)c2=O)cc1` was 71.3% (active). In the case of `CN(C)S(=O)(=O)c1ccc(COc2cccc(Cl)c2)o1`, the inhibition was 49.6% (inactive). Then `FC(F)(F)c1nnc2n1Nc1nc3ccccc3nc1S2`, with 100% (active). Then `COc1ccc(-c2nn3c(nc2=O)-c2ccccc2NC3C(C)C)cc1` (centres undefined), with “inactive”. Then `Oc1ccc(Br)cc1C=NNc1ccc(F)cc1F`, with 58.9% (active). For `O=C1C=CC(=O)N1c1cc(Cl)c(Cl)cc1Cl`, the inhibition was 11.4% (inactive). The value for `Cc1sc(NC2CCCC2)nc1-c1ccc(F)c(F)c1` was 34.8% (inactive); that for `O=c1c2c(nc3c(-c4cccc5ccccc45)c[nH]n13)CCC2` was 88.6% (active). The value for `CCN(C)CC1CCN(C(=O)CC2CCC(c3ccccc3)CC2)C1` (centres undefined) was -3.03% (inactive); that for `S=C(NCCc1ccccc1)NC1CCSc2ccccc21` (centres undefined) was 31.4% (inactive). Regarding `COc1ccc2c(c1)OC1(O)COc3cc(OC)c(OC)cc3C1=C2` (centres undefined), the inhibition is 61.7% (active). Then `CCOC(=O)C(C)Sc1ncnc2c1nnn2Cc1ccc(F)cc1` (centres undefined), with 64.3% (active). Take `Cc1cc(NC(C)C(=O)N(C)Cc2ccccc2)ccc1Br` (centres undefined): the inhibition was 50.4% (active). The value for `O=C1NC(=O)C(Nc2ccc(I)cc2)S1` (centres undefined) was 27.9% (inactive); that for `c1nc(NC2CC3CC2C2CCCC32)c2sccc2n1` (centres undefined) was 30.1% (inactive); that for `O=c1c(Oc2ccccc2F)coc2cc(O)ccc12` was 11.6% (inactive). Then `O=C(Cn1nnc(-c2cccs2)n1)c1ccc(Cl)s1`, with 77.8% (active). The value for `CCOC(C)c1nc(CN2CCc3cc(Br)ccc32)cs1` (centres undefined) was 28.4% (inactive); that for `O=C(/C=C/c1ccc([N+](=O)[O-])s1)Nc1ccc(F)cc1F` was 99.5% (active).

In the case of `O=S(=O)(Nc1nc2ccccc2nc1Cl)c1cccc(C(F)(F)F)c1`, the inhibition was 38.5% (inactive). The value for `Cc1ccc(SCC(=O)N2CCN(Cc3ccccc3)C2=O)cc1` was 20.7% (inactive); that for `O=C(Nc1cccc(-c2ccco2)c1)C1CCN(C(=O)Cc2ccsc2)CC1` was 95.1% (active). Then `O=C1CC(c2ccc3c(c2)OCCO3)Oc2ccc(Br)cc21` (centres undefined), with “inactive”; and `CSc1ccc(Cn2c(C)c(C(=O)NCc3cccc([N+](=O)[O-])c3)sc2=O)cc1`, with 24.4% (inactive); and `O=C(C1CCCC1)N1CCc2c([nH]c3ccccc23)C1c1cc(F)ccc1F` (centres undefined), with 24.3% (inactive). The value for `CN(c1ccccc1)c1nc2ccsc2c(=O)s1` was 58.2% (active).

As to `Cn1nnc2c(=O)n(Cc3ccc(C(F)(F)F)cc3)cnc21`, the inhibition is 45.7% (inactive).

On to `CON(C)S(=O)(=O)c1cc(C(=O)Nc2cccc(Cl)c2Cl)ccc1Cl`, for which the inhibition was 22.1% (inactive). Then `Cc1ccc(OCCCCNC(=O)c2ccc(Br)o2)cc1`, with 92.2% (active); and `CCCCNC(=O)CSc1nnc(-c2ccc(OCC)cc2)o1`, with 81.2% (active). Then `CCc1[nH]n(-c2ccc(Cl)c(Cl)c2)c(=O)c1C1=C(N(C)C2CCCCC2)C(=O)N(c2ccccc2F)C1=O`, with 65.4% (active); and `O=C(NCc1cccnc1-n1cccn1)C1CCCN(Cc2cccnc2)C1` (centres undefined), with -13.9% (inactive); and `COC(=O)C[C@H]1C2(C)CC34OC5(C)O[C@@]6([C@H](OC)C(OC(=O)C(C)C)[C@]7(C)C(/C(=C(/OC)C(C)C)C(=O)O[C@H]7c7ccoc7)[C@@]6(O5)[C@H](OC)[C@@]3(OC)C2OC(C)=O)[C@]14C` (some centres undefined), with 37.5% (inactive). The value for `CCOC(=O)C(=O)N1CCC(c2nc(-c3ccc(F)c(F)c3)no2)CC1` was 75.8% (active).

On to `O=C(COc1ccc(Cl)c2ccccc12)NCC(F)(F)F`, for which the inhibition was 17.8% (inactive). The value for `COc1ccc(CC2CN(C/C=C/c3ccccc3)CCO2)cc1` (centres undefined) was 41.6% (inactive); that for `c1csc(-c2noc(CN3CCCC(c4nc5ccccc5o4)C3)n2)c1` (centres undefined) was “inactive”. Then `Nc1ccccc1Sc1c[nH]c2ccccc12`, with 46.1% (inactive). `CN(Cc1cc(Br)ccc1F)C(=O)NCc1ccco1`: the inhibition is -23.8% (inactive). Take `Cc1ccc(S(=O)(=O)NC(=O)c2ccccc2)cc1C(C)C`: the inhibition is 72.5% (active).

For `OCC1(Cc2ccccc2)CCCN(c2ccc(-c3ccccc3)nn2)C1` (centres undefined), the inhibition is 23.4% (inactive). `O=C(NN=Cc1ccc(O)cc1)c1cc(-c2ccc(Cl)cc2Cl)n[nH]1`: the inhibition is 85.8% (active). The value for `COc1ccc(NC(=O)Nc2cccc(-c3ccc(N4CCCC4)nn3)c2)cc1` was 66.1% (active); that for `N#Cc1ccc(C2C=C(c3ccc(Br)cc3)Nc3nc(C(F)(F)F)nn32)cc1` (centres undefined) was 90.9% (active); that for `O=C(NCC1CCCO1)c1ccc(Br)o1` (centres undefined) was 83.8% (active). With `O=C(c1ccco1)N1CCCC2(CCCCC2)C1`, the inhibition was -18% (inactive). `Cc1nc(COc2ccc(Oc3nccs3)cc2)oc1C`: the inhibition is 80% (active).

In the case of `Cc1ncsc1CCOC(=O)CC12CC3CC(CC(C3)C1)C2`, the inhibition is 103% (active). Then `Cc1ccc(C(=O)Cn2nnc(-c3ccccc3C)n2)c(C)c1`, with 90.1% (active). Then `CCC(=NNC(=O)c1ccc(F)cc1)c1cc(Cl)cc(Cl)c1O`, with 53.1% (active); and `COc1ccc(OCCOc2ccccc2C#N)cc1`, with 56.9% (active); and `O=S(=O)(c1ccc(Cl)cc1)N1CCCC2CCCCC21` (centres undefined), with 23.9% (inactive). As for `Cc1ccccc1CN1CCN2C(C(=O)Nc3ccc(-n4cccc4)cc3)=COC2=NC1=O`, the inhibition was 88.2% (active). The value for `O=c1cc(CN2CCc3ccccc32)occ1OCc1ccc(Cl)cc1` was 1.87% (inactive). The value for `CN1C(=O)C(=Cc2cccc(OCc3ccccc3Cl)c2)C(=O)N(C)C1=O` was 14.1% (inactive); that for `CCNC(=O)NC(=O)CSc1nnc(Nc2ccc(C(C)C)cc2)s1` was 85% (active). Then `CC(=O)Nc1ccc(OCc2cccc(F)c2)c(Cl)c1`, with 85.1% (active).

Consider `Oc1c(I)cc2oc3c(c2c1C=NCc1ccncc1)CCCC3`, for which the inhibition was 8.12% (inactive).

What is called inhibition is the relative decrease from the control value, in per cent.
